Bioassay records (PubChem)
Most compounds without a hit are left out; they make up all but 28% or so of the library.
CYP2C9 inh = blocks human cytochrome P450 2C9; CYP2C9 Supersomes, luciferin-H conversion, luminescence; inhibition, % at 5 µM; 96,000 tested, 20% active; AID 777;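 active = blocking of liver enzyme CYP2C9 beyond about 50% at 5 µM, limit read from the data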
CYP2C9 act = increases human cytochrome P450 2C9 activity | recombinant CYP2C9, luciferin-H conversion, luminescence; active compounds read high; factor 1 = untreated enzyme, 0 = blocked | 96,000 tested, 1.4% active | P11712 | AID 1024 | activation factor at 5 µM;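 active = activation factor of 2 or more for CYP2C9 at a 5 µM dose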;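 also: 0 = sulfaphenazole-blocked wells and 1 = vehicle-only wells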
PTK2B oligo ant = blocks oligomerization of human Pyk2 in cells; AID 1347419; 99,000 tested, 0.83% active; Q293 cells, Pyk2 FERM NanoBiT luminescence; active compounds read low; z-score (the deposit names both 25 µM and 10 µM); Q14289;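 active = Z-score of -3 or lower, scaled per plate to the spread of control and sample wells; inactive = z-score above -3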;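 also: negative z-score means lost luminescence so less FERM oligomerization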
CYP2C19 inh = inhibitors of human CYP2C19; P33261; CYP2C19 Supersomes, luciferin-H EGE luminescence, 30 min; inhibition, % at 5 µM; 96,000 tested, 21% active; AID 778;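 active = CYP2C19 inhibition above a set limit at 5 µM in the primary screen, cut at about 50% in these data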;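 also: plate controls were negative control wells for no effect and 2.5 mM tranylcypromine positive control for full effect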
CYP2C19 activ = cytochrome P450 2C19 (human) activation; recombinant CYP2C19, luciferin-H EGE luminescence; active compounds read high; 0 = fully inhibited enzyme, 1 = untreated enzyme; 96,000 tested, under 10 active; activation factor at 5 µM;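 active = activation factor of at least 2 at 5 µM in the primary screen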;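 also: 0 = wells with 2.5 mM tranylcypromine and 1 = vehicle-only wells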
* marks the source's active call; other numbers are inactive results; x = not tested or not shown.

SMILES	CYP2C9 inh	CYP2C9 act	PTK2B oligo ant	CYP2C19 inh	CYP2C19 activ
Cc1nc(Nc2ccncc2)c2oc3ccccc3c2n1	-5	1.1	-0.14	7	0.9
Cc1cc(NC(=O)c2cc(-c3ccccc3)on2)no1	0	1	0.81	-15	1.1
Clc1ccc(-n2cccc2/C=N/n2cnnc2)cc1	56*	0.4	-0.85	57*	0.4
OC(COc1ccc2ccccc2c1)CN1CCN(c2ccc(F)cc2)CC1 (stereo not drawn)	-2	1	x	51*	0.5
CCOc1ccccc1C(=O)N1CCN=C1SCc1cccnc1	38	0.6	-0.42	64*	0.4
O=c1[nH]c2cccc(Cl)c2n(CCNc2ncc(C(F)(F)F)cc2Cl)c1=O	36	0.6	-1	61*	0.4
CCOC(=O)c1sc(=NC(=O)c2ccc(S(=O)(=O)N3CC(C)OC(C)C3)cc2)n(C)c1C (stereo not drawn)	2	1	-0.52	7	0.9
COc1ccc(-n2[nH]c(C)cc2=O)cc1	17	0.8	0.12	6	0.9
CCCn1c(CNc2ccc(Br)cc2)nc2ccccc21	92*	0.1	x	98*	0
O=C(CCc1ccc(Oc2cc([N+](=O)[O-])cc([N+](=O)[O-])c2)cc1)N1CCCCC1	82*	0.2	1.6	54*	0.5
O=C(NCc1cccs1)C1CCCN(S(=O)(=O)c2ccc3c(c2)OCO3)C1 (stereo not drawn)	-110	2.1*	-0.36	14	0.9
CN(CC(=O)Nc1ccccc1N1CCOCC1)S(=O)(=O)c1ccc(Cl)cc1	6	0.9	-1.7	21	0.8
Cc1nc([N+](=O)[O-])c(Sc2nc3ccc([N+](=O)[O-])cc3[nH]2)n1Cc1ccccc1	x	x	-2.6	x	x
C/C(=N\NC(=O)c1c(Cl)c(C)nn1C)c1ccc(NC(=O)COc2ccc(Cl)cc2C)cc1	66*	0.3	1.1	42	0.6
CCn1cc(C2=NOC(C(=O)Nc3ccccc3C(=O)OC)C2)c(C)n1 (stereo not drawn)	-148	2.5*	-0.59	24	0.8
O=C(NCc1nc(-c2ccccc2)no1)c1ccc2c(c1)OCO2	23	0.8	0.4	22	0.8
CCOC(=O)C1CCCN(c2ncnc3c2[nH]c2cccc(OC)c23)C1 (stereo not drawn)	47	0.5	x	63*	0.4
Cc1ccc(NC(=O)CSc2nc(N)c3cc4c(nc3n2)CCCC4)cc1	x	x	0.1	x	x
Cc1cc(C)cc(NS(=O)(=O)c2ccc3c(c2)c(=O)n(C)c(=O)n3C)c1	32	0.7	-1.9	-2	1
O=C1c2ccccc2C(=O)C1c1ccncc1	91*	0.1	0.93	49	0.5
O=C(c1n[nH]c2ccccc12)N1CCN(S(=O)(=O)c2ccc3ccccc3c2)CC1	56*	0.4	-2.4	22	0.8
C=C(C)C1CCC(C)=C1COC(=O)Nc1ccccc1 (stereo not drawn)	37	0.6	0.21	22	0.8
CCOC(=O)C1=C(CC)Nc2ccccc2N=C1NC(=O)c1ccc(S(=O)(=O)N(C)C)cc1	93*	0.1	-2.1	92*	0.1
COc1ccc2c(c1)CC(C1(O)C(=O)N(C)c3ccccc31)C2=O (stereo not drawn)	22	0.8	-0.22	77*	0.2
COC(=O)c1cc(CSc2nnc(NC3CCCCC3)s2)oc1C	48	0.5	0.09	45	0.5
SMILES	CYP2C9 inh	CYP2C9 act	PTK2B oligo ant	CYP2C19 inh	CYP2C19 activ
COc1ccccc1N1CCN(C(=O)c2cnn3cccnc23)CC1	-7	1.1	x	9	0.9
CCCCn1c(N)c(-c2nc3ccccc3s2)c2c([N+](=O)[O-])nn(C)c(=O)c21	35	0.6	-0.8	29	0.7
COc1ccc(-n2nc3c(c2NC(=O)C2CCCC2)CS(=O)C3)cc1 (stereo not drawn)	5	0.9	x	9	0.9
COc1ccc(NC(=O)CN2CCN(C3c4ccccc4-c4ccccc43)CC2)cc1	95*	0.1	-0.41	59*	0.4
CCn1c(Cc2ccccc2)nnc1SCC(=O)Nc1nc(C)cs1	x	x	0.62	x	x
O=C(Cn1[nH]c(=O)c2ccccc2c1=O)OCC(=O)N1CCCc2ccccc21	43	0.6	-0.06	51*	0.5
CC(=O)NCCn1c(SCc2ccccc2F)nc2ccccc2c1=O	97*	0	-0.4	98*	0
CC(=O)COc1cc(C)cc2oc(=O)c(C)c(C)c12	34	0.7	-0.69	17	0.8
O=C(CSc1ncn(-c2ccccc2)n1)N1CCc2ccccc21	7	0.9	0.04	27	0.7
CCN1CCN(S(=O)(=O)c2ccc3[nH]c(=O)oc3c2)CC1	-8	1.1	x	6	0.9
